The other results are listed elsewhere or left out. The source made the active and inactive calls.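 The calls were made as follows, unless noted: active = mean inhibition above about 50% when retested at one dose (limit read from the data); inactive = the rest.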
Tested on: not listed separately
Assay: luciferase luminescence interference by compounds, confirmation, artefact control for SENP inhibitor project, biochemical, single concentration, SENP8 reaction pre-completed (AID 488919);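 also: plate controls were DMSO wells with completed reaction for no effect and substrate without enzyme for full effect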
Conditions: Pre-incubated SENP8/Z-RLRGG-aminoluciferin, at 12.5 µM, stronger effect = higher value
In the case of `O=C(Nc1ccn(Cc2ccccc2)n1)c1n[nH]c([N+](=O)[O-])c1Cl`, the inhibition is reported as 96.7% (active).
In the case of `CCOC(=O)c1ccc(Nc2cc3ccccc3c(=O)[nH]2)cc1`, the inhibition is reported as -2.7% (inactive).
In the case of `Cc1ccsc1C(=O)OCC(=O)c1cc(C)n(CC2CCCO2)c1C` (centres undefined), the inhibition is reported as 58.8% (active).
For `Cn1c(NC(=O)c2ccccc2)nc2ccccc21`, the inhibition was 65.2% (active).
For `COc1ccc(-c2cn3ccsc3n2)cc1`, the inhibition was 56.3% (active).
For `O=c1c2cc(-c3ccccc3)sc2nc2n1N=C(c1cccs1)CS2`, the inhibition was 3.2% (inactive).
With `O=C(/C=C/c1ccc2c(c1)OCCO2)c1ccc(O)cc1` the inhibition was 86.9% (active).
With `O=C(Nc1nnc(S(=O)(=O)N2CCCCCC2)s1)c1cccc(Br)c1` the inhibition was 29.4% (inactive).
For `O=C(Nc1ccccc1)c1ccc2c(c1)OCCCO2`, the inhibition was 81.9% (active).
For `Cc1oc2c(c1C(=O)N1CCOCC1)C(=O)c1ccccc1C2=O`, the inhibition was -2.3% (inactive).
In the case of `c1c2c(cc3sc(N4CCCCC4)nc13)OCCO2`, the inhibition is reported as 52.1% (active).

Target: Protein Mdm4 (Homo sapiens) + E3 ubiquitin-protein ligase Mdm2 (Homo sapiens) (UniProt O15151+Q00987)
Sequence (O15151 whole entry, looked up): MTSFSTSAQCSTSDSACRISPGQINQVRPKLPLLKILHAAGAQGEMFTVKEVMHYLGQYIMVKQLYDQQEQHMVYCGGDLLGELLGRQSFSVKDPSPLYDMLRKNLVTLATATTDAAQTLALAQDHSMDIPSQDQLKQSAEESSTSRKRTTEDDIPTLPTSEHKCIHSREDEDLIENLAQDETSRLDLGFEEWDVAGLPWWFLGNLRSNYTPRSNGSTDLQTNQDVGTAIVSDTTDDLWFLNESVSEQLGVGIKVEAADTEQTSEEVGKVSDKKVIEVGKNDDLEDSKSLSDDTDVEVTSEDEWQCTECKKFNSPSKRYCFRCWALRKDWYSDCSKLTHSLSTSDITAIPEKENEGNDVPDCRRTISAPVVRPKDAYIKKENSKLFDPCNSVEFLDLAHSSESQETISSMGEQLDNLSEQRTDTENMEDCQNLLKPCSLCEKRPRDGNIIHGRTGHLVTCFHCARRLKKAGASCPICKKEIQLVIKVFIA
Sequence (Q00987 whole entry, looked up): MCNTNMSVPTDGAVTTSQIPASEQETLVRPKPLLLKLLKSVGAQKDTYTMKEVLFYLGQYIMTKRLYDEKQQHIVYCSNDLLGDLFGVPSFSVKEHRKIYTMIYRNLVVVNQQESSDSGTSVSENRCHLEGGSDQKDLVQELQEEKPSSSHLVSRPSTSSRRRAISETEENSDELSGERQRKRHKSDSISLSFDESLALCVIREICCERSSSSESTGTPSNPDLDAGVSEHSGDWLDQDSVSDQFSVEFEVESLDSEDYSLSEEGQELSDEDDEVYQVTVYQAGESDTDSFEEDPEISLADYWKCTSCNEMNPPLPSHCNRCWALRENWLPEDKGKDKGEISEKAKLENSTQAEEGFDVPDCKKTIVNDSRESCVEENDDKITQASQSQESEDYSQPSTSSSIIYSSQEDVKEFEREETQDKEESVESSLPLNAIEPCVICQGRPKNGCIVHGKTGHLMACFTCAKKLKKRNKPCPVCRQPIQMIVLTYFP
Assay: retested Mdm2-MdmX interaction blockers, confirmation, cell-based, luminescence, single concentration, set 2 (AID 504601;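 active = mean inhibition of the luminescence signal across two replicates at or above 26 percent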)
Conditions: SaOS-2 split-luciferase Mdm2/MdmX complementation, at 8 µM, stronger effect = higher value
For `O=C1[C@H]2[C@@H](c3ccc(F)cc3)N3C(=O)N(c4ccc(C(F)(F)F)cc4)C(=O)[C@@]3(Cc3ccccc3)[C@H]2C(=O)N1C1CCCCC1`, the inhibition was 101% (active).
In the case of `COc1ccc(C(=O)NC2CCCc3c2cnn3-c2cccc(C)c2C)c(OC)n1` (centres undefined), the inhibition is reported as 102% (active).
In the case of `CC[C@]1(C(=O)OC)[C@H]2C(=O)N(Cc3ccccc3)C(=O)[C@H]2[C@H]2CN=C(SCc3ccc(Cl)cc3)N21`, the inhibition is reported as 103% (active).
For `CC(=O)c1ccc(S(=O)(=O)N2CCN(C(=O)/C=C/c3ccc4ccccc4n3)CC2)cc1`, the inhibition was 85.2% (active).
For `COc1cccc(NC(=O)[C@H](Cc2c[nH]c3ccccc23)NC(=O)[C@@H]2Cc3ccccc3CN2)c1`, the inhibition was 98.2% (active).
With `CCOC(=O)/C=C/C(=O)OCC(=O)NC(c1ccccc1)c1ccccc1` the inhibition was 99.7% (active).
For `O=C(CCCN1C(=O)/C(=C/c2ccccc2)SC1=S)Nc1ccc(O)cc1`, the inhibition was 80.2% (active).
With `CCOc1cc(N2CCOCC2)c(OCC)cc1NC(=O)COc1cccc2cccnc12` the inhibition was 92.7% (active).
For `O=C(/C=C/Sc1ncn[nH]1)c1ccc(Cl)cc1`, the inhibition was 103% (active).
For `CC[C@]1(C(=O)OC)[C@H]2C(=O)N(Cc3ccccc3)C(=O)[C@H]2[C@H]2CN=C(SCc3ccc(C#N)cc3)N21`, the inhibition was 102% (active).

Tested on: not listed separately
Assay: Apaf-1 inhibitors, single-dose retest, confirmation, biochemical, fluorescence, DEVD-Rh110, 20 µM (AID 504614;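 active = mean inhibition of at least 40% at 20 µM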;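 also: plate controls were DMSO wells for no effect and DEVD-CHO caspase inhibitor control wells for full effect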)
Conditions: reconstituted apoptosome, caspase-3 DEVD-Rh110 fluorescence; at 20 µM; stronger effect = higher value
In the case of `Clc1ccc(C2=CSC3=Nc4cccc5cccc(c45)N23)cc1`, the inhibition is reported as 62.8% (active).
In the case of `CC(=O)N(C1=C(Cl)C(=O)c2ccccc2C1=O)c1ccc(C(=O)O)cc1`, the inhibition is reported as 95% (active).
With `CC(C)n1cnc2c(NCc3ccccc3)cc(OCC3CCN(C)CC3)cc21` the inhibition was 78.1% (active).
With `CCN1C(=O)c2cccc3c(N)ccc1c23` the inhibition was 70.1% (active).
With `CCOC(=O)c1ccc(Nc2cc3ccccc3c(=O)[nH]2)cc1` the inhibition was 62.4% (active).
In the case of `Cc1oc2c(c1C(=O)N1CCOCC1)C(=O)c1ccccc1C2=O`, the inhibition is reported as 52.9% (active).

Tested on: not listed separately
Assay: Rh110 fluorescence interference by putative Apaf-1 inhibitors, confirmation, artefact control for Apaf-1 inhibitor project, biochemical, 20 µM (AID 504615;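 active = signal rise of 40% or more at 20 µM, treated as a fluorescence artifact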)
Conditions: quenched caspase reaction, at 20 µM, stronger effect = higher value
With `Clc1ccc(C2=CSC3=Nc4cccc5cccc(c45)N23)cc1` the activation (fluorescence interference) was -1.7% (inactive).
In the case of `CC(=O)N(C1=C(Cl)C(=O)c2ccccc2C1=O)c1ccc(C(=O)O)cc1`, the activation (fluorescence interference) is reported as 9.87% (inactive).
With `CC(C)n1cnc2c(NCc3ccccc3)cc(OCC3CCN(C)CC3)cc21` the activation (fluorescence interference) was -0.65% (inactive).
For `CCN1C(=O)c2cccc3c(N)ccc1c23`, the activation (fluorescence interference) was 2.39% (inactive).
For `CCOC(=O)c1ccc(Nc2cc3ccccc3c(=O)[nH]2)cc1`, the activation (fluorescence interference) was 11.7% (inactive).
In the case of `Cc1oc2c(c1C(=O)N1CCOCC1)C(=O)c1ccccc1C2=O`, the activation (fluorescence interference) is reported as 8.76% (inactive).

Tested on: not listed separately
Assay: fluorescence interference of Apaf-1 inhibitor hits, dose response, artefact control for Apaf-1 inhibitor project (AID 588538; call rule not given here)
Conditions: fluorescence interference counterscreen, Apaf-1 assay format
With `Clc1ccc(C2=CSC3=Nc4cccc5cccc(c45)N23)cc1` the IC50 was > 100 µM (inactive).
In the case of `CC(=O)N(C1=C(Cl)C(=O)c2ccccc2C1=O)c1ccc(C(=O)O)cc1`, the IC50 is reported as > 100 µM (inactive).
In the case of `CC(C)n1cnc2c(NCc3ccccc3)cc(OCC3CCN(C)CC3)cc21`, the IC50 is reported as > 100 µM (inactive).
In the case of `CCN1C(=O)c2cccc3c(N)ccc1c23`, the IC50 is reported as > 100 µM (inactive).
With `CCOC(=O)c1ccc(Nc2cc3ccccc3c(=O)[nH]2)cc1` the IC50 was > 100 µM (inactive).
With `Cc1oc2c(c1C(=O)N1CCOCC1)C(=O)c1ccccc1C2=O` the IC50 was > 100 µM (inactive).

Tested on: not listed separately
Assay: Peg3 promoter reporter inhibitors, retest, confirmation, cell-based, HeLa, luciferase reporter, single concentration (AID 602417;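 active = at 20 µM dose, 40% or more inhibition averaged across four replicates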)
Conditions: HeLa PEG-Prom luciferase reporter, luminescence, overnight; at 20 µM; stronger effect = higher value
For `CN(c1ccc2nc3ccccc3c(=O)n2n1)C1CCCCC1`, the inhibition was 78.8% (active).
For `Cc1ccc2nc(-c3ccc(Br)cc3)cn2c1`, the inhibition was 49.5% (active).
With `Cc1ccsc1C(=O)OCC(=O)c1cc(C)n(CC2CCCO2)c1C` (centres undefined) the inhibition was 80.8% (active).
For `c1c2c(cc3sc(N4CCCCC4)nc13)OCCO2`, the inhibition was 37.5% (inactive).

Target: PEG-3 (UniProt Q6IN02)
Sequence (Q6IN02 whole entry, looked up): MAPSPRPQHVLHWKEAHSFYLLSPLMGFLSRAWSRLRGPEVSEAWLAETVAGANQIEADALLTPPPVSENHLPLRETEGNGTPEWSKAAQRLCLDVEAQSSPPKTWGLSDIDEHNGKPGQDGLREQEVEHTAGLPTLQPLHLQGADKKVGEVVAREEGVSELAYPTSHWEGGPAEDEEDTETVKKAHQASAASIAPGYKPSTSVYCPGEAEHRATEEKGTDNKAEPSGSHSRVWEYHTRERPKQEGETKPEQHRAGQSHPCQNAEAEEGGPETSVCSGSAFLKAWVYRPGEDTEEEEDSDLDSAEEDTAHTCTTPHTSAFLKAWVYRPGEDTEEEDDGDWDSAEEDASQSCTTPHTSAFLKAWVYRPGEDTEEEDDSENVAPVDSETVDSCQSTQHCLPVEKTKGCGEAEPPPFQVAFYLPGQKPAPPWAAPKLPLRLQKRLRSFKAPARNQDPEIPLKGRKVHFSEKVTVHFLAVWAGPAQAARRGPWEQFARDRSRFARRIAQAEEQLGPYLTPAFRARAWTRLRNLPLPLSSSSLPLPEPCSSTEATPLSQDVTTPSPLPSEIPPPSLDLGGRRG
Assay: Peg3 promoter luciferase inhibitors, potency, dose response, cell-based, HeLa, CREF/GAPDH counter-screen panel (AID 624167)
Conditions: CREF/GAPDH counter-screens; HeLa PEG-Prom luciferase reporter, overnight, run 1, dose range 1, at 100 µM (top of the series) unless noted
For `CN(c1ccc2nc3ccccc3c(=O)n2n1)C1CCCCC1`, the inhibition was 98.5%.
Compound `Cc1ccc2nc(-c3ccc(Br)cc3)cn2c1` has an inhibition of 101%.
Compound `Cc1ccsc1C(=O)OCC(=O)c1cc(C)n(CC2CCCO2)c1C` (centres undefined) has an inhibition of 96.8%.

Target: PEG-3 (UniProt Q6IN02)
Assay: as above
Conditions: CREF/GAPDH counter-screens; HeLa PEG-Prom luciferase reporter, overnight, run 2, dose range 1, at 100 µM (top of the series) unless noted
Compound `CN(c1ccc2nc3ccccc3c(=O)n2n1)C1CCCCC1` has an inhibition of 86.2%.
`Cc1ccc2nc(-c3ccc(Br)cc3)cn2c1` gave an inhibition of 88.9%.
With `Cc1ccsc1C(=O)OCC(=O)c1cc(C)n(CC2CCCO2)c1C` (centres undefined) the inhibition was 92.7%.

From PubChem BioAssay
